The target in test [1] is Tyrosine-protein kinase CSK (Homo sapiens) (UniProt P41240). As to conditions: at 1 µM.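 Also: each value is an averaged inhibition reading.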
Test [2] concerns the target T1, Discoidin domain-containing receptor 2 (Homo sapiens) (UniProt Q16832).
T1 sequence (whole entry): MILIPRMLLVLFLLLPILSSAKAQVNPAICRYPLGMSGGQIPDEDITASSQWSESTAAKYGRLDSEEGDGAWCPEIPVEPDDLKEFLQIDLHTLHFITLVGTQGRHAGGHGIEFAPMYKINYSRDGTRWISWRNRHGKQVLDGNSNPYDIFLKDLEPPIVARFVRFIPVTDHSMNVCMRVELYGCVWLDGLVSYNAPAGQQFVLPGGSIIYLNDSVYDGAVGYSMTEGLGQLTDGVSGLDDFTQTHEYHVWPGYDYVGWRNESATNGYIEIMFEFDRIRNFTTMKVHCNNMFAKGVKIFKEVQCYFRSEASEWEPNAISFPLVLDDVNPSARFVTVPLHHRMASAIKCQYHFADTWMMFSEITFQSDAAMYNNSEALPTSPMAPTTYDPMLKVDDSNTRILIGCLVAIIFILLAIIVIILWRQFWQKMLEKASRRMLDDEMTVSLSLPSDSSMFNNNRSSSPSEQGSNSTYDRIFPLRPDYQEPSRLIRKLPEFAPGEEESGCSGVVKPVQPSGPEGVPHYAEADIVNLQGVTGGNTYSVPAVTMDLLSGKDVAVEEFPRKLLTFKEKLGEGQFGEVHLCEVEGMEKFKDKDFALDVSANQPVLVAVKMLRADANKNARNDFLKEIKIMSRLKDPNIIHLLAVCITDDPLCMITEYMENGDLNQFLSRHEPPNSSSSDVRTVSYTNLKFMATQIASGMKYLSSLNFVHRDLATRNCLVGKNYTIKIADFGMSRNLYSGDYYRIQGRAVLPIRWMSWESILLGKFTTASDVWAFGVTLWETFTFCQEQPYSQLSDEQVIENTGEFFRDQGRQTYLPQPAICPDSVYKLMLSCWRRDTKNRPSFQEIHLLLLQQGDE
The settings on record: at 0.1 µM.

For test [3], the target named is T1, Discoidin domain-containing receptor 2 (Homo sapiens). The settings on record: at 1 µM.
In test [4] the target is Epidermal growth factor receptor (Homo sapiens) (UniProt P00533). As to conditions: at 0.1 µM.
Epidermal growth factor receptor (Homo sapiens), sequence (P00533 whole entry): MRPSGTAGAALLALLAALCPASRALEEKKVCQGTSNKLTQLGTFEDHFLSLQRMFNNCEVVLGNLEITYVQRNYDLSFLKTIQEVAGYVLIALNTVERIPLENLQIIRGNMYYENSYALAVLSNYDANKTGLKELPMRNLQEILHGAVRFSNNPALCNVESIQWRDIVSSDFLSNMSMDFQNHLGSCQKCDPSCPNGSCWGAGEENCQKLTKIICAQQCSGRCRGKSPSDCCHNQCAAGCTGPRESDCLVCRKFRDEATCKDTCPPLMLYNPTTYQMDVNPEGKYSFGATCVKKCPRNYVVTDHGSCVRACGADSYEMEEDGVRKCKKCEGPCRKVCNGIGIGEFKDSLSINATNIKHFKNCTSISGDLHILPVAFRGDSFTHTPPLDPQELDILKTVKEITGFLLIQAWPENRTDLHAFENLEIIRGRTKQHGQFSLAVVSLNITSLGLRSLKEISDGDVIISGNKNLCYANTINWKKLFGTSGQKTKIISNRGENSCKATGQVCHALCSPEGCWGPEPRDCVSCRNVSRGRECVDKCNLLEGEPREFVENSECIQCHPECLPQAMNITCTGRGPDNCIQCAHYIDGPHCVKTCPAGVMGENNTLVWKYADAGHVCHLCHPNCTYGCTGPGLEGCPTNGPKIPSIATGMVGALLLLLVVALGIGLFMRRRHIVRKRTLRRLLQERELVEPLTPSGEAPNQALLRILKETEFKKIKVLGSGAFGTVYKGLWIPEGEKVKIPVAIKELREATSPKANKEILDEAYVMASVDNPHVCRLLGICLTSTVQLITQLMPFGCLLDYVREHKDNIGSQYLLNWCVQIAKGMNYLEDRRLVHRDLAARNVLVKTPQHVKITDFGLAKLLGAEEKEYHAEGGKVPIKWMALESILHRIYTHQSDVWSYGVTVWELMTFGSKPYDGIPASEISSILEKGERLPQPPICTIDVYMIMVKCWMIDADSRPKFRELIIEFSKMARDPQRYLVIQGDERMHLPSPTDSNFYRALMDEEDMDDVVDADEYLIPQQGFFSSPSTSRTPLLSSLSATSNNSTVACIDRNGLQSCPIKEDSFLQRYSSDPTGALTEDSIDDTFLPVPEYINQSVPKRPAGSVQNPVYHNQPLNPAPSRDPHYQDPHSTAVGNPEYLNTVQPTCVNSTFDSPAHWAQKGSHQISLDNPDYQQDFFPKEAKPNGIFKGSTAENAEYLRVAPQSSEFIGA
For test [5] the target is unchanged. As to conditions: at 1 µM.
The subject of test [6] is Epidermal growth factor receptor (Homo sapiens), P00533 [L858R]. The settings on record: at 0.1 µM.
For test [7] the test system is unchanged. The settings on record: at 1 µM.
Test [8] relates to Epidermal growth factor receptor (Homo sapiens), P00533 [L861Q]. The settings on record: at 0.1 µM.
Epidermal growth factor receptor (Homo sapiens), P00533 [L861Q], sequence (P00533 whole entry L861Q): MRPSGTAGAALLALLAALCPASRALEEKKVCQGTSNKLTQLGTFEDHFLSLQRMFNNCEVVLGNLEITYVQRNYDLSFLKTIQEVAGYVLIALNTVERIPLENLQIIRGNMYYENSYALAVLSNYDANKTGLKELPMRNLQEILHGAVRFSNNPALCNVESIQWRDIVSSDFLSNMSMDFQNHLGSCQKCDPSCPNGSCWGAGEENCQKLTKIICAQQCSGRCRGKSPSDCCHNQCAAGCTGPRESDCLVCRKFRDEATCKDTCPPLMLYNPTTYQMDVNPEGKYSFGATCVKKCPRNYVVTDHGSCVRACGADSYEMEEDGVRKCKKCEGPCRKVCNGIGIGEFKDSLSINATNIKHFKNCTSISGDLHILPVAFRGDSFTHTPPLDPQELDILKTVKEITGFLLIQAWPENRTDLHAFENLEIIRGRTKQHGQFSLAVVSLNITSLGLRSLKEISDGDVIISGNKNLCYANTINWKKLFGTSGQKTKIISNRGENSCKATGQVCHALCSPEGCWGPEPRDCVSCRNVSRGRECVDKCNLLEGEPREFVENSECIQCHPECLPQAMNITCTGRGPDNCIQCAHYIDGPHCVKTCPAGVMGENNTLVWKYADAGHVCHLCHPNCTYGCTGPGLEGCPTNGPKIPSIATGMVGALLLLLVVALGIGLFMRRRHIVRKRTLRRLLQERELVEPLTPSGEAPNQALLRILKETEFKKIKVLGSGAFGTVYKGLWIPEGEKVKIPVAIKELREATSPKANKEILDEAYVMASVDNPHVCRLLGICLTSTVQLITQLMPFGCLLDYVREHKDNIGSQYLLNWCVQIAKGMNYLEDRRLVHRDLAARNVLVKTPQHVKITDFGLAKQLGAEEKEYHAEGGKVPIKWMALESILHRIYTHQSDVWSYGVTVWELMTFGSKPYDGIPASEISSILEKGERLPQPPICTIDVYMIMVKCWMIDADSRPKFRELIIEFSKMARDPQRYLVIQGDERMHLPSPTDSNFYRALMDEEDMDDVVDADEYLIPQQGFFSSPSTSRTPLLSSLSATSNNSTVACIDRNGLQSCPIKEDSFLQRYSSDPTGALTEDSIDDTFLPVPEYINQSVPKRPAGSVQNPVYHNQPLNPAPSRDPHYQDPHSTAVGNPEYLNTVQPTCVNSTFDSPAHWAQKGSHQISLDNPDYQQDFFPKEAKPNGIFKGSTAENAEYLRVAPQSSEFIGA
Test [9] shares this test system. As to conditions: at 1 µM.
In test [10] the test system is Epidermal growth factor receptor (Homo sapiens), P00533 [T790M]. The settings on record: at 0.1 µM.
Epidermal growth factor receptor (Homo sapiens), P00533 [T790M], sequence (P00533 whole entry T790M): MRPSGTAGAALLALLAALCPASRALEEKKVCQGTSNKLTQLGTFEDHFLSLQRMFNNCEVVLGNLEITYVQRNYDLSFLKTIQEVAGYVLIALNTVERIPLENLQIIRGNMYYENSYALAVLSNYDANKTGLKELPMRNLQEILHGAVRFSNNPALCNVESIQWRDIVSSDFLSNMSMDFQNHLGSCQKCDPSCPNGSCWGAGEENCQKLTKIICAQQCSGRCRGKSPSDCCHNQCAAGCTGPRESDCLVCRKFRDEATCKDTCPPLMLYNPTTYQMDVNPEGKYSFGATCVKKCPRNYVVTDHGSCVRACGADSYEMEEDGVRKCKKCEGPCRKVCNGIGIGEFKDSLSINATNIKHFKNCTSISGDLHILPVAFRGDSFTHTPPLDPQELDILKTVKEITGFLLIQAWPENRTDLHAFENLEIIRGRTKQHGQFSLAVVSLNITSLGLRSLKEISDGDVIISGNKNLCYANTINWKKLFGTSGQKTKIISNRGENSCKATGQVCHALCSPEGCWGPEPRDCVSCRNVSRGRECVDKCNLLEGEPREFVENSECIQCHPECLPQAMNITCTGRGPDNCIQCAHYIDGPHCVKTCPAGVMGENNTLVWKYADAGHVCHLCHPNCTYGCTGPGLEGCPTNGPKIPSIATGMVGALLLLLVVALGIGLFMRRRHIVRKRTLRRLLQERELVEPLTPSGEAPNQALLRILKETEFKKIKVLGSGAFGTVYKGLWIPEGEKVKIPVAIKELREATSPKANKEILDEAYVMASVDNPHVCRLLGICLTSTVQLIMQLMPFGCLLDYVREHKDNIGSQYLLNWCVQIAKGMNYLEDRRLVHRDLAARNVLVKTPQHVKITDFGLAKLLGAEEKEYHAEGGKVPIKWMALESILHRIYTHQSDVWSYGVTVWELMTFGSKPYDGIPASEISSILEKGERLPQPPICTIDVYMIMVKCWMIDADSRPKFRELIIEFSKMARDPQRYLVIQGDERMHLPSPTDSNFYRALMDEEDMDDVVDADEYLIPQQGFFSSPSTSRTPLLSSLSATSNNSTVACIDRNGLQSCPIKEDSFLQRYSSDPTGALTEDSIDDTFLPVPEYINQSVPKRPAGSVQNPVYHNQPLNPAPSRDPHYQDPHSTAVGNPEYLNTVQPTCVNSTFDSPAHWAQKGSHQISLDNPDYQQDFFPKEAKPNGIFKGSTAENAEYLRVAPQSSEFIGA

By inhibition is commonly meant the change of the read-out against control, counted positive when it falls.

Tyrosine-protein kinase CSK (Homo sapiens), sequence (P41240 2-450 limits assumed): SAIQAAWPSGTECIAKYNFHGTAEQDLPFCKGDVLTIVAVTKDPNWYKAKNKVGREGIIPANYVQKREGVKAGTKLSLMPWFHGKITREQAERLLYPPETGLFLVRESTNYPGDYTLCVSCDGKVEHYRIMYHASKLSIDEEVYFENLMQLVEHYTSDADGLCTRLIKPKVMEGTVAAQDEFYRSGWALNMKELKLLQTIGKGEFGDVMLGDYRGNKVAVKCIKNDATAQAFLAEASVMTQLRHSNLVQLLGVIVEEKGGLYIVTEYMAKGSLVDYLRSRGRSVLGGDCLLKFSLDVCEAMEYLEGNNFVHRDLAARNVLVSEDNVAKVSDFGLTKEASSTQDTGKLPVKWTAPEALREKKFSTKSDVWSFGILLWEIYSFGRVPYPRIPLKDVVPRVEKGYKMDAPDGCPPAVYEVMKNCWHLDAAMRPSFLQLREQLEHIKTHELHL

Take `Cc1ccc(NC(=O)CC2CC2)cc1-c1ccc(C(=O)NCC2CC2)cc1`: the inhibition amounted to 5.95% in test [1]; 2.18% in test [2]; 5.56% in test [3]; 0.19% in test [4]; 2.75% in [5]; 3.95% in test [6]. The inhibition in test [7] was found to be 4.15%; in test [8] it was 1.88%; in [9], 4.52%; in test [10], 2.03%.

Consider `Cc1ccc2c(c1)/C(=N/Nc1ccc(S(N)(=O)=O)cc1)C(=O)N2`, for which the inhibition in test [1] was -6.97%; in test [2] it was -0.42%; in test [3], -0.71%; in test [4], -0.37%; in test [5], 0.75%; in test [6] it was -1.56%. Besides, the inhibition in test [7] is -1.97%; in test [8], -0.23%; in [9] it was -4.18%; in test [10], -0.84%.

`O=C(Nc1ccc(Oc2ccc3[nH]c(NC(=O)c4ccco4)nc3c2)cc1)Nc1cc(C(F)(F)F)ccc1F`: the inhibition is 35.3% in [1]; 60.3% in [2]; 80.2% in test [3]; -1.7% in test [4]; -1.45% in test [5]; 0.69% in [6]. Also, the inhibition in test [7] was 0.69%; in [8], 0.16%; in test [9], -2.44%; in test [10], 0.07%.

Consider `COc1cccc(-n2ncc3c(N/N=C/c4ccc(S(C)(=O)=O)cc4)ncnc32)c1`, for which the inhibition is 18.2% in test [1]; 1.49% in [2]; 7.83% in [3]; 6.5% in [4]; 22.6% in test [5]; 29.7% in test [6]. In addition, the inhibition was found to be 57.8% in [7], 8.34% in [8], 20.6% in [9] and 0.29% in test [10].

On to `NS(=O)(=O)c1cccc(Nc2cc(-c3ccc(F)cc3)n[nH]2)c1`, for which the inhibition in test [1] was 6.86%; in test [2] it was 0.4%; in test [3], 2.6%; in [4], -0.56%; in [5] it was 3.41%; in test [6], 1.69%. The inhibition was 6.63% in test [7], 2.18% in test [8], 5.8% in test [9] and 2.62% in test [10].

`NC(=O)c1cccc(Nc2nccc(Nc3cccc(F)c3)n2)c1`: the inhibition in [1] was 9.32%; in test [2], -1.54%; in test [3], 6.93%; in test [4], 1.6%; in test [5], 10.6%; in test [6] it was 0.01%. In addition, the inhibition is 31.4% in test [7], 0.09% in [8], 10.1% in test [9] and -0.56% in test [10].

In the case of `NS(=O)(=O)c1cccc(-c2cc3ccncc3cc2OCc2ccccc2)c1`, the inhibition in test [1] was 4.74%; in test [2] it was 1.4%; in test [3] it was 6.85%; in test [4], -0.75%; in test [5], 3.23%; in test [6], 4.24%. Also, the inhibition was determined as 6.99% in [7], 4.79% in test [8], 3.2% in test [9] and 2.32% in [10].

`CN(C)c1cc2c(Nc3ccc4c(cnn4Cc4ccccc4)c3)ncnc2cn1`: the inhibition came to 27.6% in [1], 1.06% in test [2] and 3.09% in test [3].

As to `c1ccc(Nc2ncc(-c3ccccc3)o2)cc1`, the inhibition turned out to be 3.75% in test [1]; 2.39% in test [2]; 7.24% in [3]; 4.96% in test [4]; 10.5% in [5]; 4.87% in [6]. Further, the inhibition worked out at 2.77% in test [7], 2.75% in test [8], 4.14% in [9] and 2.39% in [10].

On to `NS(=O)(=O)c1ccc(N/N=C2\C(=O)Nc3ccc(Cl)cc32)cc1`, for which the inhibition in [1] was 7.01%; in [2], 0.3%; in [3], 3.13%; in test [4], -0.16%; in test [5], 5.53%; in test [6], 2.02%. The inhibition in test [7] was found to be 5.32%; in [8], 1.9%; in [9] it was 3.4%; in [10], 0.9%.

For the compound `COC(=O)c1ccc2c(c1)C(=Cc1cc(Br)c(O)c(Br)c1)C(=O)N2`, the inhibition in test [1] was 5.89%; in test [2] it was 2.18%; in [3] it was 7.08%; in test [4] it was 3.97%; in [5], 2.76%; in test [6], -1.26%. Moreover, the inhibition in test [7] worked out at 11.3%; in test [8], 0.68%; in [9], 4.11%; in [10], 0.31%.

Take `Nc1nccc(C#Cc2cncnc2Nc2ccc(OCc3cccc(F)c3)c(Cl)c2)n1`: the inhibition is 3.09% in [1], 1.14% in test [2] and 4.7% in [3].

Take `COc1cc2ncnc(Nc3ccc(C)c(O)c3)c2cc1OC`: the inhibition in test [1] came out at 16.8%; in test [2] it was 2.29%; in test [3] it was 9.45%; in [4], 64.7%; in test [5] it was 80.9%; in test [6] it was 92.3%. Further, the inhibition in [7] came out at 99.4%; in [8] it was 77.2%; in [9], 96.2%; in test [10] it was 8.64%.

With `Cc1ccc(O)cc1Nc1ccnc2ccc(S(C)(=O)=O)cc12`, the inhibition came out at 94.2% in test [1]; 59.8% in test [2]; 79.7% in test [3]; 12.7% in [4]; 36.6% in [5]; 19.7% in test [6]. Moreover, the inhibition in test [7] came to 72.1%; in test [8], 8.5%; in test [9] it was 31.9%; in [10], 3.11%.

`CS(=O)(=O)Nc1cccc(-c2ccc3c(NC(=O)C4CC4)n[nH]c3c2)c1`: the inhibition in [1] is -2.39%; in test [2] it was 0.9%; in test [3], 0.99%; in test [4], 0.81%; in test [5], 0.31%; in [6], -0.89%. In addition, the inhibition in test [7] is -1.93%; in [8] it was 1.44%; in test [9], -2.52%; in test [10], -1.89%.

With `Cc1nc(-c2ccccc2)n2nc(NCCCN3CCOCC3)ncc12`, the inhibition in [1] is 1.69%; in test [2], 1.13%; in [3], 1.28%; in [4] it was 5.65%; in test [5] it was 7.11%; in [6], 1.69%. The inhibition in test [7] was 4.22%; in [8], 0.9%; in test [9] it was 1.99%; in test [10], -0.64%.

With `COc1ccc2ncnc(Nc3ccc(OCc4ccccc4)cc3)c2c1`, the inhibition came out at 8.35% in [1]; 1.31% in test [2]; 2.34% in [3]; 62.7% in test [4]; 76.2% in test [5]; 12.1% in [6]. Also, the inhibition is 46.3% in test [7], 23.9% in test [8], 39% in test [9] and -0.31% in test [10].

The values above are taken from ChEMBL document CHEMBL1961873, “Compounds: GSK PKIS; Assays: Nanosyn kinase panel” (2012).
